Some of the results follow. Results filed as inconclusive are left out. Active and inactive are the calls of the source. Calls follow the shape of the dose curve; as a rule, active = well fitted inhibition curve with a large enough effect; inconclusive = small, poorly fitted or top-dose-only effect; inactive = no such curve, though single readings can be large or run the other way.
What follows are molecules tested against 4'-phosphopantetheinyl transferase Sfp (Bacillus subtilis (strain 168)) (UniProt P39135) (assay: qHTS Assay for Inhibitos of Bacillus subtilis Sfp phosphopantetheinyl transferase (PPTase): Chemistry Optimization Followup). Details: purified Sfp PPTase enzyme activity.
Text: The covalent attachment of a phosphopantetheinyl (4'-PP) arm to a variety of synthases and other proteins is a key posttranslational protein modification. The 4'-PP is installed on the proteins post-translationally from coenzyme A (CoA) on a conserved serine residue by action of phosphopantetheinyl transferase (PPTase) enzymes. Phosphopantetheinylation is essential for synthase activity, and removal of the PPTase gene precludes natural product synthesis in microorganisms, or in the case of fatty acid biosynthesis, renders the organism unviable. PPTase enzymes belong to a distinct structural superfamily. Within bacteria, these enzymes are grouped into two classes based upon primary structure, the AcpS-Type and Sfp-Type PPTases.
Sfp-type PPTases, corresponding to an activator of surfactin production in Bacillus subtilis, are responsible for modifying type I polyketide and nonribosomal peptide synthases of prokaryotes. Sfp-type PPTases are responsible for the activation of a variety of pathogen-associated virulence factors. Among these compounds are toxins such as mycolactone from Mycobacterium ulcerans, siderophores such as vibriobactin from Vibrio cholerae or mycobactin from Mycobacterium tuberculosis, as well as the mycolic acids which form the waxy cell wall of Mycobacteria. The biosyntheses of these natural products are considered attractive targets for drug design.
In search of small molecule Sfp-PPTase inhibitors, a fluorescence quenching assay was developed for detection of Bacillus subtilis Sfp-PPTase enzymatic activity in a miniaturized high-throughput format. The consensus ybbr acceptor peptide […] was N-terminally labeled with Black Hole Quencher-2 (BHQ-2) and used in combination with rhodamine-labeled coenzyme A as a co-substrate.
Inhibition of Sfp-PPTase was detected by recording the fluorescence intensity change over a 30-minute reaction period at a 525 nm excitation and 598 nm emission. Reagents were supplied by Michael Burkart and Timothy Foley, University of California at San Diego.
NIH Chemical Genomics Center [NCGC]
NIH Molecular Libraries Probe Centers Network [MLPCN]
Assay Submitter (PI): Michael Burkart, University of California, San Diego
3 uL of Sfp-PPTase enzyme (final concentration 15 nM) and 1 uL of substrate mixture (final concentration for rhodamine-CoA and BHQ-2-YbbR 5 uM and 12.5 uM, respectively) dispensed in columns 1, 2, 5 - 48. Columns 1 and 2 used to generate neutral control (uninhibited reaction)
Three uL of reagents, consisting of buffer (in columns 3 and 4 as negative control) and Sfp-PPTase (in columns 1, 2, 5 - 48) were dispensed into 1,536-well Greiner black solid bottom plate. Compounds (23 nL) were transferred via Kalypsys pintool equipped with 1,536-pin array. The plate was incubated for 15 min at room temperature, followed by the addition of 1 uL substrate to start the reaction. The plate was then centrifuged at 1000 rpm for 15 seconds, and the fluorescence intensity recorded on a ViewLux High-throughput CCD imager (Perkin-Elmer) using standard BODIPY optics (525 nm excitation and 598 nm emission). The plate was then incubated for 30 minutes, and a second read on the ViewLux was performed. The fluorescence intensity difference over the 30-minute period was used to calculate the respective reaction rate for each well.

Potency, active:
Cc1cc(C)nc(NC(=S)N2CCN(c3cccc(C(F)(F)F)c3)CC2)c1 1670 nM
Cc1cc(C)nc(NC(=S)N2CCN(c3cccc(C#N)c3)CC2)c1 5910 nM
COc1ccnc(NC(=S)N2CCN(c3ncc(C(F)(F)F)cc3Cl)CC2)c1 2640 nM
Cc1ccc(N2CCN(C(=S)Nc3cc(C)ccn3)CC2)cc1 6630 nM
Cc1cc(C)nc(NC(=S)N2CCN(c3ccc(Cl)cc3F)CC2)c1 1870 nM
Cc1cc(C)nc(NC(=S)N2CCN(c3ccc4nonc4c3)CC2)c1 7440 nM
Cc1cc(C)nc(NC(=S)N2CCN(c3ccc(Cl)cc3C(F)(F)F)CC2)c1 2960 nM

Source: PubChem BioAssay AID540350 (National Center for Advancing Translational Sciences (NCATS), 2011)
